Assay [1] deals with Aldehyde dehydrogenase, mitochondrial (Homo sapiens) (UniProt P05091). Kind of assay: qHTS for Inhibitors of the Aldehyde Dehydrogenase Family (ALDH2) Primary screen (AID 2061308). Further: nearly all actives have a fitted effect of over 55% in size. A general note: Quantitative high-throughput screening tests each substance at several concentrations.
The target of assay [2] is Retinaldehyde dehydrogenase 3 (Homo sapiens) (UniProt P47895). The assay is described as follows: qHTS for Inhibitors of the Aldehyde Dehydrogenase Family (ALDH1A3) Primary screen (AID 2061315).

Inconclusive results are not listed. A call without a number means that no potency is given here. Calls of active or inactive are those of the source. The call rests on the fitted dose curve; in most records, active means well fitted curve in the direction sought with a large enough effect; inconclusive means small, poorly fitted or top-dose-only effect, or another doubt; inactive means no such curve, though single readings can be large; an effect the other way counts as inactive or inconclusive.

Regarding `Cc1ccc(S(=O)(=O)Nc2ccccc2C(=O)Nc2ccc(-c3ccccc3)cc2)cc1`, the Potency entry in assay [1] and in assay [2] was “inactive” each time.

Take `CS(=O)(=O)c1ccc(C(=O)OCC(=O)N2CCC(c3ccccc3)CC2)cc1[N+](=O)[O-]`: the Potency result in assay [1] and in assay [2] was “inactive” in each case.

Take `COc1ccc(S(=O)(=O)Nc2cnccc2C(=O)Nc2nc(-c3ccccc3)cs2)cc1`: the Potency result in assay [1] and in assay [2] was “inactive” in each case.

As to `Cc1cc2c(s1)c1cnn(Cc3cc(F)ccc3F)c(=O)c1n2C`, the Potency result in assay [1] and in assay [2] was “inactive” in each case.

On to `Cc1ccc(NS(=O)(=O)c2cc3c(cc2N[C@@H](C)CO)NC(=O)CC3)cc1C`, for which the Potency entry in assay [1] and in assay [2] was “inactive” throughout.

For `Cc1cc(C(C#N)c2ccc(Cl)cc2)c(Cl)cc1NC(=O)c1cc(I)cc(I)c1O` (configuration not stated), the Potency entry in assay [1] and in assay [2] was “inactive” each time.

As to `CNc1nc(C#N)c(-c2cccc3ccccc23)o1`, the Potency result in assay [1] and in assay [2] was “inactive” each time.

As to `CN1C(=O)CCc2cc(S(=O)(=O)Nc3ccc(Cl)c(Cl)c3)ccc21`, the Potency entry in assay [1] and in assay [2] was “inactive” each time.

With `COc1ccc(OC)c(C2=Nn3c(nnc3-c3ccc(OC)c(OC)c3)SC2)c1`, the Potency result in assay [1] and in assay [2] was “inactive” in each case.

For `Cc1cccc(CNc2ncnc3ccc(-c4ccc5c(c4)OCO5)cc23)c1`, the Potency result in assay [1] and in assay [2] was “inactive” in each case.

`Fc1ccccc1-c1nc(-c2ccc(-c3nn[nH]n3)cc2)no1`: the Potency result in assay [1] and in assay [2] was “inactive” in each case.

As to `Cc1cc2c(cc1C1(c3ccc(C(=O)O)cc3)CC1)C(C)(C)CCC2(C)C`, the Potency result in assay [1] and in assay [2] was “inactive” in each case.

With `Brc1cnc2nc(SCc3cccnc3)[nH]c2c1`, the Potency result in assay [1] and in assay [2] was “inactive” in each case.

As for `Cc1cccc(CNc2ncnc3ccc(-c4ccc5c(ccn5C)c4)cc23)c1`, the Potency result in assay [1] and in assay [2] was “inactive” in each case.

As to `O=C(Nc1ccc(Cl)cc1)c1ccccc1NCc1ccncc1`, the Potency result in assay [1] and in assay [2] was “inactive” in each case.

Consider `CC(C)Oc1ccc(-c2ccc(=O)n(CC(=O)NCCc3ccccc3)n2)cc1`, for which the Potency entry in assay [1] and in assay [2] was “inactive” throughout.

On to `CCCc1cc(F)c(S(=O)(=O)N2CCN(S(=O)(=O)c3ccc4c(c3)OCCO4)CC2)cc1F`, for which the Potency entry in assay [1] and in assay [2] was “inactive” in each case.

For `CN(C)C(=O)c1cccc(-c2csc(N3CCC(C(N)=O)CC3)n2)c1`, the Potency result in assay [1] and in assay [2] was “inactive” in each case.

On to `O=C1NS(=O)(=O)C(c2ccccc2)C1c1ccccc1` (configuration not stated), for which the Potency result in assay [1] and in assay [2] was “inactive” throughout.

In the case of `CCOc1ccccc1-c1nnc2n1N=C(c1ccccc1OC)CS2`, the Potency entry in assay [1] and in assay [2] was “inactive” throughout.

Turning to `N=c1c2c(ccn1-c1ccccc1)Oc1ccc3ccccc3c1C2c1ccccc1` (configuration not stated), the Potency entry in assay [1] and in assay [2] was “inactive” each time.

`CC(C)(C)c1ccc(CSc2nc3ncc(Br)cc3[nH]2)cc1`: the Potency result in assay [1] and in assay [2] was “inactive” each time.

As to `Cc1cc(NC(=O)Nc2nnc(-c3ccncc3)s2)ccc1Cl`, the Potency entry in assay [1] and in assay [2] was “inactive” in each case.

As for `CCOC(=O)c1csc(NC(=O)c2ccncc2NS(=O)(=O)c2ccc(C)cc2)n1`, the Potency entry in assay [1] and in assay [2] was “inactive” throughout.

As for `O=C(CNC(=O)c1ccc2n[nH]nc2c1)OC(C(=O)Nc1cc(C(F)(F)F)ccc1Cl)c1ccccc1` (configuration not stated), the Potency entry in assay [1] and in assay [2] was “inactive” in each case.

With `CN1CCC(N(Cc2cccs2)c2ccccc2)CC1`, the Potency result in assay [1] and in assay [2] was “inactive” in each case.

With `Fc1cc(Nc2nc(-c3ccncc3)nc3ccccc23)ccc1-c1ccncc1`, the Potency entry in assay [1] and in assay [2] was “inactive” throughout.

Consider `CC(=O)Nc1ccc(S(=O)(=O)Nc2nccs2)cc1`, for which the Potency entry in assay [1] and in assay [2] was “inactive” each time.

Take `O=S(=O)(NC1CCN(S(=O)(=O)c2c(F)cccc2F)CC1)c1ccc2c(c1)OCCO2`: the Potency result in assay [1] and in assay [2] was “inactive” in each case.

For the compound `c1nc(NCC2CCCCC2)c2cc(-c3ccc4c(c3)OCO4)ccc2n1`, the Potency entry in assay [1] and in assay [2] was “inactive” each time.

Consider `O=S(=O)(c1ccc2c(c1)OCCO2)N1CCN(S(=O)(=O)c2c(F)cc(F)cc2F)CC1`, for which the Potency entry in assay [1] and in assay [2] was “inactive” throughout.

Regarding `CCCn1c(-c2ccc(F)cc2)nc2c(NCCN3CCCC3)nc(C)nc21`, the Potency result in assay [1] and in assay [2] was “inactive” throughout.

For the compound `c1ccc(COc2cccc(-c3nc4ccccc4s3)c2)cc1`, the Potency entry in assay [1] and in assay [2] was “inactive” each time.

As to `CN(Cc1nccs1)c1ncnc2ccc(-c3ccc4c(c3)OCO4)cc12`, the Potency result in assay [1] and in assay [2] was “inactive” in each case.

Consider `CN(C)c1cccc(NS(=O)(=O)c2ccc(NC(=O)Cc3ccc(Cl)c(Cl)c3)cc2)c1`, for which the Potency result in assay [1] and in assay [2] was “inactive” each time.

Turning to `COC/C=C/c1cc(F)c(S(=O)(=O)N2CCN(S(=O)(=O)c3ccc4c(c3)OCCO4)CC2)cc1F`, the Potency entry in assay [1] and in assay [2] was “inactive” in each case.

As for `COc1ccc(C(=O)NCC(=O)OC(C(=O)Nc2cc(C(F)(F)F)ccc2Cl)c2ccccc2)cc1OC` (configuration not stated), the Potency result in assay [1] and in assay [2] was “inactive” each time.

As to `CNc1nccc(-c2cccc3ccccc23)n1`, the Potency entry in assay [1] and in assay [2] was “inactive” in each case.

On to `N#Cc1c(-c2ccc3ccccc3c2)no[n+]1[O-]`, for which the Potency entry in assay [1] and in assay [2] was “inactive” each time.

Consider `COc1ccccc1S(=O)(=O)Nc1ccc2c(c1)CN(C)C(=O)N2`, for which the Potency result in assay [1] and in assay [2] was “inactive” in each case.

As to `NC(=O)c1cccc(C[C@H](C(=O)O)N2C(=O)c3ccc(C(=O)O)cc3C2=O)c1`, the Potency result in assay [1] and in assay [2] was “inactive” each time.

Values taken from PubChem BioAssay (NCATS).
